The entries come from a sample that favours hits as a whole.
MLL CXXC-DNA inh = qHTS Fluorescence Polarization Assay for Inhibitors of MLL CXXC domain - DNA interaction; Histone-lysine N-methyltransferase 2A (Homo sapiens), Q03164; MLL-CXXC / FITC-HOXA9 DNA fluorescence polarization; Potency, µM (doses to about 115 µM), inactives show top-dose activity change, negative = inhibition, most hits filed as inhibitors; 290,000 compounds, 0.037% hits; AID 2662, 2010; active = well fitted inhibition curve with a large enough effect in the polarisation, with a control signal flat, not every such curve was filed as active; inconclusive = small, poorly fitted or top-dose-only effect, or effect the other way, or a change in a side signal; inactive = no such curve, though single readings can be large or run the other way; the % refers to the polarisation; note: potency is the fitted concentration of half-maximal effect
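Fluorescence polarization: 7 uM MLL-CXXC (stock) preincubated 5 min with compounds, then 50 nM fluorescein-HOX-A9 DNA (stock) added; 30 min ambient. Buffer 50 mM Tris-HCl pH 7.5, 50 mM NaCl, 1 mM DTT, 0.05% BSA.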
RGS4 inhibitor = Inhibitors of Regulator of G Protein Signaling (RGS) 4: qHTS. AID 504845, 2011. Potency, µM (series often up to 114 µM), inactives show at the top dose activity change, negative = inhibition, usual class: inhibitors. 390,000 compounds, 0.039% hits. Transcreener GDP fluorescence polarization, RGS4-accelerated GTP hydrolysis. Regulator of G-protein signaling 4 (Homo sapiens), P49798; active = well fitted inhibition curve with a large enough effect; inconclusive = small, poorly fitted or top-dose-only effect; inactive = no such curve, though single readings can be large or run the other way; note: potency is the fitted concentration of half-maximal effect; % is set by controls: 0 for no effect and ±100 for the full control effect; nearly all actives have a fitted effect of over 75% in size
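MLSMR compounds (23 nl, pin-transferred) preincubated 10 min at room temperature with a 500nM (2x) first reagent, then RGS4 at 900nM (2x) plus Transcreener GDP mix added; fluorescence polarization (620/688 nm) read before and after 90 min at 30 °C.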
PTAP TSG101 blk = qHTS Assay for Iinhibitors of HIV-1 Budding by Blocking the Interaction of PTAP/TSG101 | Potency, µM (series often up to 115 µM), without a hit: at the top dose activity change, negative = inhibition, usual class: inhibitors | Fluorescence polarization, FITC-PTAP peptide / Tsg101 binding | AID 493005, 2010 | 340,000 tested, under 10 active | Tumor susceptibility gene 101 protein (Homo sapiens), Q99816; active = well fitted inhibition curve with a large enough effect in the main read-out, with a control signal flat, not every such curve was filed as active; inconclusive = small, poorly fitted or top-dose-only effect, or effect the other way, or a change in a side signal; inactive = no such curve, though single readings can be large or run the other way; note: potency is the fitted concentration of half-maximal effect; % of control where 0% means no effect
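FP read-out: FITC-PTAP peptide, 50 nM final, binding Tsg101 binding domain, 10 uM final; 20 min, r.t.; 10 mM HEPES pH 7.5, 0.15 M NaCl, 0.01% Tween 20, 3 mM EDTA, 0.1 mM TCEP.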
ERG Ets-DNA blk = qHTS for Small Molecule Inhibitors of the ERG Ets/DNA interaction; fluorescence polarization, His-ERG Ets domain / labelled DNA; Potency, µM (highest dose often 76.9 µM), without a hit: at the highest dose FP activity, negative = inhibition, hits mostly inhibitors; 370,000 compounds, 0.028% hits; AID 624246, 2012; active = well fitted inhibition curve with a large enough effect in the polarisation, with a control signal flat; inconclusive = small, poorly fitted or top-dose-only effect, or effect the other way, or a change in a side signal; inactive = no such curve, though single readings can be large or run the other way; the % refers to the polarisation;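 note: polarization taken with two DNA probes labelled with fluorescein and Texas red; potency is the fitted concentration of half-maximal effect; % of control where 0% means no effect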
Target sequence (P11308 whole entry, looked up, the tested form may be a part): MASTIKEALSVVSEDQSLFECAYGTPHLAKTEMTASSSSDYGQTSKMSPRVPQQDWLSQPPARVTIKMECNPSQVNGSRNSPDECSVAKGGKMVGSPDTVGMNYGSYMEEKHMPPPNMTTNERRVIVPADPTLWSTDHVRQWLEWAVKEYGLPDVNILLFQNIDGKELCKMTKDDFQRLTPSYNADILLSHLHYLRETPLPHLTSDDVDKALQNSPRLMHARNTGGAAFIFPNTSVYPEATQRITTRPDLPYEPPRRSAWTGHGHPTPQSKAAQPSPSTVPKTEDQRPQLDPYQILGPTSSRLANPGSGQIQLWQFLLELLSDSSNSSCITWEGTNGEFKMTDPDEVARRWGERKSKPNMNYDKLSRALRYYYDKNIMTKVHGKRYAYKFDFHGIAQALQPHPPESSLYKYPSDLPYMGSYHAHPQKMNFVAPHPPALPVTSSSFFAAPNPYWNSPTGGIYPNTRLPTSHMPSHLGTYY
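His-tagged ERG Ets domain (1 uM in the protein solution; 300mM KCl, 50mM Tris-HCl, 1mM EDTA, 1mM DTT, pH 7.5) received compound, then a probe mix of 5 nM fluorescein-DNA and 100nM Texas-615-DNA. Fluorescence polarization was read for both dyes.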
Menin MLL FP TR = qHTS Assay for Inhibitors Targeting the Menin-MLL Interaction in MLL Related Leukemias: Competition With Texas Red Labeled MLL-derived Mutant Peptide | Menin + Texas Red MLL mutant peptide, fluorescence polarization | Potency, µM (series often up to 61.6 µM), for the others: at the top dose FP activity change, negative = inhibition, hits mostly inhibitors | 270,000 compounds, 0.23% hits; active = well fitted inhibition curve with a large enough effect in the polarisation, with a control signal flat, not every such curve was filed as active; inconclusive = small, poorly fitted or top-dose-only effect, or effect the other way, or a change in a side signal; inactive = no such curve, though single readings can be large or run the other way; the % refers to the polarisation; note: potency is the fitted concentration of half-maximal effect; % of control where 0% means no effect
Menin-MLL FL inh = qHTS Assay for Inhibitors Targeting the Menin-MLL Interaction in MLL Related Leukemias: Competition With Fluorescein Labeled MLL-derived Peptide; Fluorescence polarization, fluorescein-MLL peptide displacement from menin; FP activity change, % at 61.4 µM; 290,000 tested, under 10 active; active = well fitted curve in the direction sought with a large enough effect in the polarisation, not every such curve was filed as active; inconclusive = small, poorly fitted or top-dose-only effect, or effect the other way, or a change in a side signal; inactive = no such curve, though single readings can be large or run the other way; the % refers to the polarisation; note: % of control where 0% means no effect
Numbers without * were called inactive; i = inactive; ? = inconclusive; . = not tested or not shown; ! = not confirmed by another sample; [ ] = remark or other dose.

SMILES	MLL CXXC-DNA inh	RGS4 inhibitor	PTAP TSG101 blk	ERG Ets-DNA blk	Menin MLL FP TR	Menin-MLL FL inh
CCOC(=O)N1CCN(/[N+]([O-])=N/Oc2ccc([N+](=O)[O-])cc2[N+](=O)[O-])CC1C (centres undefined)	.	-21.5%	.	.	33.3%	-0.9
CCCCC/C=C\C/C=C\C/C=C\C/C=C\CCCC(=O)OCCN	.	.	.	.	-25.5%	24.6
CC[C@@H](CO)NC(=O)[C@@H]1C=C2c3cccc4c3c(cn4C)C[C@H]2N(C)C1	?	18.9µM*!	-13.1%	-28.1%	?	?
COc1ccc(-c2oc3cc(OC)ccc3c(=O)c2O)cc1	.	i	.	.	?	0.8
O=[N+]([O-])c1ccc(Cl)c([N+](=O)[O-])c1	.	-51.4%	-2.0%	5.2%	.	.
CCCCC(CC)COC(=O)CCCCC(=O)OCC(CC)CCCC (centres undefined)	.	-5.5%	0.5%	28.2µM*	.	.
COc1ccc2c(c[n+](C)c3c4cc5c(cc4ccc23)OCO5)c1OC	?	6.7µM*	.	.	43.8%	-1.2
O=C(O)c1ccc(-c2ccc3cc(C45CC6CC(CC(C6)C4)C5)c(O)cc3c2)cc1	.	.	.	.	?	-0.4
CNc1ccc2nc3ccccc3[n+](C)c2c1	4.7%	?	-20.1%	5.01µM*	?	?
C[C@]12C=CC(=O)C=C1CC[C@@H]1C2=CC[C@]2(C)[C@@H](C(=O)CN3CCN(c4cc(N5CCCC5)nc(N5CCCC5)n4)CC3)CC[C@@H]12	.	10.6µM*!	-3.7%	12.5%	.	.
O=[N+]([O-])/C=C/c1ccc2c(c1)OCO2	.	1.5µM*	.	.	.	.
C[C@@H]1C(=O)OC2C[C@@]34[C@H]5C[C@@H](C(C)(C)C)[C@@]36C(O)C(=O)O[C@H]6O[C@@]4(C(=O)O5)[C@]21O (some centres undefined)	.	.	.	.	5.2%	5.9
N#C/C(=C/c1ccc(O)c(O)c1)C(N)=S	.	6.7µM*	.	.	.	.
O=c1oc(Cl)c(Cl)c2ccccc12	-8.7%	10.6µM*!	-4.2%	0.0%	7.0%	6.4
Cc1ccc(N2C(=O)NC(=O)/C(=C\c3cc(C)n(-c4ccc(C(=O)O)cc4)c3C)C2=O)cc1	10.7%	-21.9%[56.9 µM]	1.6%	43.4%	19.1%	18.0
C[n+]1c2ccccc2nc2ccc(NCCO)cc21	0.2%	?	-10.3%	7.94µM*	?	?
CCN(CC)C(=O)N[C@@H]1C=C2c3cccc4[nH]cc(c34)C[C@H]2N(C)C1	?	.	.	.	-12.9%	?
CC(C)n1cnc2c(C(=O)N[C@H]3CN4CCC3CC4)cc(Cl)cc21	.	4.74µM*	.	.	-0.1%[24.8 µM]	-15.5

Assay outcomes as filed in PubChem.
